Assay results published in ChEMBL document CHEMBL5724796, “Tm Shift (DSF) assay results for EUbOPEN Chemogenomics Library” (2024).
Where “and” joins values, the source holds several entries; their conditions need not be identical. Identical values can stand only once. Non-standard residues stand in square brackets, D forms with d. Residues, ends and D or L forms follow the SMILES beside them. *: point of attachment. Benzoyl(4-OPh) = O=C(c1ccc(Oc2ccccc2)cc1)*; Lys(Et2) = CCN(CC)CCCC[C@H](N)C(=O)O; d(aIle) = CC[C@H](C)[C@@H](N)C(=O)O; Gly(cPent) = N[C@H](C(=O)O)C1CCCC1; NH(propargyl) = C#CCN*

Columns and labels:
Conditions in all cases: Compound concentration 20.0 uM
[1] = target: Tyrosine-protein kinase ABL1 (Homo sapiens) (UniProt P00519)
[2] = target: Bromodomain-containing protein 4 (Homo sapiens) (UniProt O60885)
[3] = target: Cyclin-dependent kinase 2 (Homo sapiens) (UniProt P24941)
[4] = target: Casein kinase I isoform delta (Homo sapiens) (UniProt P48730)
[5] = target: Glycogen synthase kinase-3 beta (Homo sapiens) (UniProt P49841)
[6] = target: Mitogen-activated protein kinase 1 (Homo sapiens) (UniProt P28482)
[7] = target: T1, Aurora kinase A (Homo sapiens) (UniProt O14965)
T1 sequence (whole entry): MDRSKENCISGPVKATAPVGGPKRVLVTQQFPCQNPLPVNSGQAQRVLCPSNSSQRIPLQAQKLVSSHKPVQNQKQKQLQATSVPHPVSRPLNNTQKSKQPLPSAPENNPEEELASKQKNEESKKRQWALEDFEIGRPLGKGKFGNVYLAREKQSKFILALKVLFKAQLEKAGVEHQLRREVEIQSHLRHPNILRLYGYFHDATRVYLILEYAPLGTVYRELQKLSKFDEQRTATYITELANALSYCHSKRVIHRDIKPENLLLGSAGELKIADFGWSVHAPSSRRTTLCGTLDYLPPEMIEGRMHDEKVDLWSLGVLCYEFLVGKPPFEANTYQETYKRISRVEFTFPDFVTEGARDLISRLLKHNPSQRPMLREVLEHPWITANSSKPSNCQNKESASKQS

[8] = target: T2, Transcription intermediary factor 1-alpha (Homo sapiens) (UniProt O15164)
T2 sequence (whole entry): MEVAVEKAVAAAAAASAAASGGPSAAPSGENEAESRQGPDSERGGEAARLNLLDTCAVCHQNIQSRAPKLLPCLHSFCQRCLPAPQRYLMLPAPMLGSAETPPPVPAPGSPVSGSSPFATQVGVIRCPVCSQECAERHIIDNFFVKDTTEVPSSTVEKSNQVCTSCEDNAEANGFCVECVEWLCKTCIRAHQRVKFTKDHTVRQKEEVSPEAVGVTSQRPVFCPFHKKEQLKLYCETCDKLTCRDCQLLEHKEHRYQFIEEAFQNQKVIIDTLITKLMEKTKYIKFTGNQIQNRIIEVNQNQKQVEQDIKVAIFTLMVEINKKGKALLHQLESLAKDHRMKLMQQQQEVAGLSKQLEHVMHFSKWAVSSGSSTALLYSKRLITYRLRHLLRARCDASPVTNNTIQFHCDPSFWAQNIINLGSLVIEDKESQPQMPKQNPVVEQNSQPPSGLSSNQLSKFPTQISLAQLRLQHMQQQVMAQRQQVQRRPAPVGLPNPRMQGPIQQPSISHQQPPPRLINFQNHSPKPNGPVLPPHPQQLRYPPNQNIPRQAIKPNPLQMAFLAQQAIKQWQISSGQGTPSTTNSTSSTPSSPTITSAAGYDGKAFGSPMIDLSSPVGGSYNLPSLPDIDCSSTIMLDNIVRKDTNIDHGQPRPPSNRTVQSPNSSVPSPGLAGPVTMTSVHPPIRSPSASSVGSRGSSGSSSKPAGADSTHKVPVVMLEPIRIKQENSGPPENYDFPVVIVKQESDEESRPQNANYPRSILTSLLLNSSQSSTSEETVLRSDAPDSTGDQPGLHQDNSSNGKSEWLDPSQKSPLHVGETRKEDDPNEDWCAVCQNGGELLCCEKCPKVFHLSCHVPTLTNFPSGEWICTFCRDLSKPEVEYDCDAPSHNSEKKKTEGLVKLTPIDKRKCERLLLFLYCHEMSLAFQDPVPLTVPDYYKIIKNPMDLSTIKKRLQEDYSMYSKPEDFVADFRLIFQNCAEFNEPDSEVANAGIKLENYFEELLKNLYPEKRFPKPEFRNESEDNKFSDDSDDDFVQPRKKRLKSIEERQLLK

Mitogen-activated protein kinase 1 (Homo sapiens), sequence (P28482 whole entry): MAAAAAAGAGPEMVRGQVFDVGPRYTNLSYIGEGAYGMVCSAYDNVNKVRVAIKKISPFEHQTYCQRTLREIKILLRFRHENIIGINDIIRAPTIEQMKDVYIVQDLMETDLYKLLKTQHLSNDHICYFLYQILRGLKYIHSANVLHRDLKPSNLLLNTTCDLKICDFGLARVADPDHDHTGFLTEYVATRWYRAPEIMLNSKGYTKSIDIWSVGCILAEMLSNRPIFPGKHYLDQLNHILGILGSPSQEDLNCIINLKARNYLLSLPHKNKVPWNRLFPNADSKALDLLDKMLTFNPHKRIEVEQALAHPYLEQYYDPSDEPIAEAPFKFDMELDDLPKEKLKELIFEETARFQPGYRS
Tyrosine-protein kinase ABL1 (Homo sapiens), sequence (P00519 whole entry): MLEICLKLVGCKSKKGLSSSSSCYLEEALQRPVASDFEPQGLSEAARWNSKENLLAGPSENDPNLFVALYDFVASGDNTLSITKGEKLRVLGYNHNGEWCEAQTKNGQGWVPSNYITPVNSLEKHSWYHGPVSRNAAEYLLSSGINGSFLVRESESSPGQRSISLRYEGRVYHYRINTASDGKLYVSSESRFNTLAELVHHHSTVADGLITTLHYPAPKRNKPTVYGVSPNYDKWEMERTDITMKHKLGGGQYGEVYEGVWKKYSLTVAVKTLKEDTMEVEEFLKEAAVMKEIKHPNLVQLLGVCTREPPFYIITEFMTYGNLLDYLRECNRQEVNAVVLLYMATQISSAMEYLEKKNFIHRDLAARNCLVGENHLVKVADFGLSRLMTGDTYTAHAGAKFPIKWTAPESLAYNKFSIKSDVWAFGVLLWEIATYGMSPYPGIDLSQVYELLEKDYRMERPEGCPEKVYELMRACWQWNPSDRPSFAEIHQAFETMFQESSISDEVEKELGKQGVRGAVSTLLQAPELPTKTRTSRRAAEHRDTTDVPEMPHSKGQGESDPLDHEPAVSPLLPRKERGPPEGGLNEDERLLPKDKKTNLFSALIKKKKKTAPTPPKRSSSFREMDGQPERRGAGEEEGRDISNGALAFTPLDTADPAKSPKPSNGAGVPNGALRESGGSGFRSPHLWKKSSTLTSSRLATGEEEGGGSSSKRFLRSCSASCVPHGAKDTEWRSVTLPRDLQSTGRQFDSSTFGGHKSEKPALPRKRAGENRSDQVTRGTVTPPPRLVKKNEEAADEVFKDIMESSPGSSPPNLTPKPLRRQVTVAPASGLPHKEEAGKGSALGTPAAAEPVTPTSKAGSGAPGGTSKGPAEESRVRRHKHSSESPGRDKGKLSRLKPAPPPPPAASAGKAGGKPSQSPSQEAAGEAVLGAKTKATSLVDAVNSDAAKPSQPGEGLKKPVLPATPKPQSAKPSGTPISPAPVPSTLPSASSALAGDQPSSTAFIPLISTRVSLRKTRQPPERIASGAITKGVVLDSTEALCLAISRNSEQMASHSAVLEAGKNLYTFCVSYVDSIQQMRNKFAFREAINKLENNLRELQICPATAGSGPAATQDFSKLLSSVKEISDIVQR
Glycogen synthase kinase-3 beta (Homo sapiens), sequence (P49841 whole entry, looked up): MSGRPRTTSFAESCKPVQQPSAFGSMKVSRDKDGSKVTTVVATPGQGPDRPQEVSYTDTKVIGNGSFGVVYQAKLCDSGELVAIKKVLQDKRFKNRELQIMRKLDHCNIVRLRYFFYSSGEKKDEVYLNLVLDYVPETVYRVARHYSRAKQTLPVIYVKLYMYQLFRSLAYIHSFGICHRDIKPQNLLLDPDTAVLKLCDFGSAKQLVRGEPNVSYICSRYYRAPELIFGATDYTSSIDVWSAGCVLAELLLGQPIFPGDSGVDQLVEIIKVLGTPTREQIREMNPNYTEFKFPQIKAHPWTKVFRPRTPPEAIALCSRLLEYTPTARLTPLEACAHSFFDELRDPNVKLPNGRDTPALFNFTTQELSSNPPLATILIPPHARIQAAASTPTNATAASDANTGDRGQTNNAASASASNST
Casein kinase I isoform delta (Homo sapiens), sequence (P48730 whole entry, looked up, canonical isoform): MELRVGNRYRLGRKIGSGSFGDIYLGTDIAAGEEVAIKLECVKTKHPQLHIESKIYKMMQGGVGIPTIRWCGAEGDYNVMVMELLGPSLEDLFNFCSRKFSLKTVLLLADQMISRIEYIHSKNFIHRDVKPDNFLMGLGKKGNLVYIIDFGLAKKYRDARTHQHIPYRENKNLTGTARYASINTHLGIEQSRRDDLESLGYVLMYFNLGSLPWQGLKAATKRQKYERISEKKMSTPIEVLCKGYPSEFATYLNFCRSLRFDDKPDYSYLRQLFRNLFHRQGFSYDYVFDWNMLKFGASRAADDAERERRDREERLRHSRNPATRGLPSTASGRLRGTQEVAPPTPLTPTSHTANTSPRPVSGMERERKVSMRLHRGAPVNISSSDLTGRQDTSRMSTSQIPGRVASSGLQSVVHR

CC(=O)Nc1ccc(OC[C@](C)(O)C(=O)Nc2ccc([N+](=O)[O-])c(C(F)(F)F)c2)cc1
ΔTm [1]: 0.78 °C | ΔTm [2]: -0.77 °C | ΔTm [3]: 0.35 °C | ΔTm [4]: 0.23 °C | ΔTm [5]: 0.71 °C | ΔTm [6]: -0.26 °C | ΔTm [7]: -0.03 °C | ΔTm [8]: 0.02 °C

CN1[C@@H]2CC[C@H]1C[C@@H](OC(c1ccc(F)cc1)c1ccc(F)cc1)C2
ΔTm [1]: 0.58 °C | ΔTm [2]: -2.87 °C | ΔTm [3]: 0.08 °C | ΔTm [4]: -0.16 °C | ΔTm [5]: -0.54 °C | ΔTm [6]: 0.11 °C | ΔTm [7]: -2.6 °C | ΔTm [8]: -0.2 °C

N#Cc1ccc(N2N=C3c4ccc(C(=O)O)cc4CC[C@@H]3[C@@H]2C2CCCC2)cc1Cl
ΔTm [1]: -2.47 °C | ΔTm [2]: 0 °C | ΔTm [3]: -2.04 °C | ΔTm [4]: -4.9 °C | ΔTm [5]: 0 °C | ΔTm [6]: -9.49 °C | ΔTm [7]: 0.42 °C | ΔTm [8]: 1.43 °C

COc1ccc(N(C(=O)Oc2c(C)cccc2C)c2ccnc(Nc3ccc(N4CCN(C)CC4)cc3)n2)c(OC)c1
ΔTm [1]: 9.28 °C | ΔTm [2]: -0.9 °C | ΔTm [3]: 0.75 °C | ΔTm [4]: 0.09 °C | ΔTm [5]: 1.59 °C | ΔTm [6]: 0.08 °C | ΔTm [7]: 0.66 °C | ΔTm [8]: -0.91 °C

CN(C)NC(=O)CCC(=O)O
ΔTm [1]: 0.19 °C | ΔTm [2]: -2.43 °C | ΔTm [3]: -0.11 °C | ΔTm [4]: -0.1 °C | ΔTm [5]: -0.76 °C | ΔTm [6]: 0.1 °C | ΔTm [7]: -2.27 °C | ΔTm [8]: -0.24 °C

COc1cc(C)[nH]c(=O)c1CNC(=O)c1c(C)n([C@H](C)C2CCOCC2)c2ccccc12
ΔTm [1]: 0.28 °C | ΔTm [2]: -1.94 °C | ΔTm [3]: 0.11 °C | ΔTm [4]: 0.07 °C | ΔTm [5]: -0.59 °C | ΔTm [6]: -0.18 °C | ΔTm [7]: -0.23 °C | ΔTm [8]: -0.56 °C

O=C1Cc2cc(C(=O)N[C@@H]3C[C@H]4CC[C@@H](C3)N4S(=O)(=O)CC3CCN(CCCC(F)(F)F)CC3)c(Cl)cc2N1
ΔTm [1]: -0.02 °C | ΔTm [2]: -1.65 °C | ΔTm [3]: 0.34 °C | ΔTm [4]: 0.08 °C | ΔTm [5]: -1.14 °C | ΔTm [6]: -0.31 °C | ΔTm [7]: -0.32 °C | ΔTm [8]: -1.38 °C

C[C@]12CC[C@@H]3c4ccc(O)cc4C[C@@H](CCCCCCCCC[S+]([O-])CCCC(F)(F)C(F)(F)F)[C@H]3[C@@H]1CC[C@@H]2O (stereo not given in full)
ΔTm [1]: -4.09 °C | ΔTm [2]: -2.93 °C | ΔTm [3]: 0 °C | ΔTm [4]: -4.77 °C | ΔTm [5]: 0.72 °C | ΔTm [6]: -12 °C | ΔTm [7]: -0.16 °C

CNC(=O)c1cc(C(=O)NC2CC2)cn(Cc2ccccc2)c1=O
ΔTm [1]: 0.09 °C | ΔTm [2]: -0.92 °C | ΔTm [3]: 0.1 °C | ΔTm [4]: -0.13 °C | ΔTm [5]: -0.62 °C | ΔTm [6]: 0.15 °C | ΔTm [7]: -2.45 °C | ΔTm [8]: 0.41 °C

CC(C)=C[C@H]1C[C@H](C)[C@]2(CC[C@]3(C)C[C@H]4[C@H](C(=O)C[C@@]4(C)O)/C(C=O)=C\C[C@H]32)O1
ΔTm [1]: -0.34 °C | ΔTm [2]: -1.06 °C | ΔTm [3]: -0.29 °C | ΔTm [4]: -0.36 °C | ΔTm [5]: -0.53 °C | ΔTm [6]: -0.16 °C | ΔTm [7]: -1.12 °C | ΔTm [8]: -1.12 °C

Nc1cccc(CNC(=O)c2ccc(Oc3ccc(OCc4cccc(F)c4)cc3)nc2)c1
ΔTm [1]: 1.07 °C | ΔTm [2]: -0.91 °C | ΔTm [3]: 0.38 °C | ΔTm [4]: -0.56 °C | ΔTm [5]: 1.13 °C | ΔTm [6]: -0.86 °C | ΔTm [7]: -1.57 °C | ΔTm [8]: 0.24 °C

CN(Cc1cccc(-c2ccncc2)c1)C(=O)Oc1ccc(-c2ccc(C(N)=O)cc2)cc1
ΔTm [1]: 0.52 °C | ΔTm [2]: 0.54 °C | ΔTm [3]: 0.45 °C | ΔTm [4]: -0.05 °C | ΔTm [5]: 0.86 °C | ΔTm [6]: 0.04 °C | ΔTm [7]: -1.82 °C | ΔTm [8]: 0.18 °C

C#CCNC(=O)[C@H](CO)NC(=O)[C@H](CCCCN(CC)CC)NC(=O)[C@H](NC(=O)[C@@H](NC(=O)c1ccc(Oc2ccccc2)cc1)C1CCCC1)[C@@H](C)CC ({Benzoyl(4-OPh)}-[Gly(cPent)][d(aIle)][Lys(Et2)]S-{NH(propargyl)})
ΔTm [1]: 0.66 °C | ΔTm [2]: -3.19 °C | ΔTm [3]: -0.21 °C | ΔTm [4]: 0.55 °C | ΔTm [5]: -0.46 °C | ΔTm [6]: 0.25 °C | ΔTm [7]: 0.59 °C | ΔTm [8]: -3.76 °C

CCO/N=C1\c2ccccc2-c2nc(C#N)c(C#N)nc21
ΔTm [1]: 0.39 °C and 0.29 °C | ΔTm [2]: -1.18 °C and -1.1 °C | ΔTm [3]: 0.59 °C and 0.08 °C | ΔTm [4]: -1.52 °C and -1.06 °C | ΔTm [5]: 0.4 °C and -0.71 °C | ΔTm [6]: -0.11 °C and -0.98 °C | ΔTm [7]: -2.42 °C and -1.91 °C | ΔTm [8]: 0.92 °C and 0.33 °C

Fc1ccc(C(OCCN2CCN(CCCc3ccccc3)CC2)c2ccc(F)cc2)cc1
ΔTm [1]: 0.53 °C | ΔTm [2]: -4.03 °C | ΔTm [3]: -0.37 °C | ΔTm [4]: -0.45 °C | ΔTm [5]: -0.66 °C | ΔTm [6]: 0.05 °C | ΔTm [7]: -2.65 °C | ΔTm [8]: -0.53 °C

C/C(=N\NC(=O)c1cccc(S(=O)(=O)N2CCOCC2)c1)c1cc(Cl)ccc1O
ΔTm [1]: 0.81 °C | ΔTm [2]: -2.01 °C | ΔTm [3]: 0.83 °C | ΔTm [4]: 0.6 °C | ΔTm [5]: 1.53 °C | ΔTm [6]: 0.14 °C | ΔTm [7]: -0.56 °C | ΔTm [8]: 2.31 °C

COc1cc(O)c2c(c1)/C=C\C[C@H](O)[C@H](O)C(=O)/C=C\C[C@H](C)OC2=O
ΔTm [1]: 6.88 °C | ΔTm [2]: -0.9 °C | ΔTm [3]: 0 °C | ΔTm [4]: 0.3 °C | ΔTm [5]: 0 °C | ΔTm [6]: 0 °C | ΔTm [7]: 0 °C | ΔTm [8]: -0.14 °C

O=C(O)C1=CCCN(CCOC(c2ccc(C(F)(F)F)cc2)c2ccc(C(F)(F)F)cc2)C1
ΔTm [1]: 0.71 °C | ΔTm [2]: -3.83 °C | ΔTm [3]: -0.13 °C | ΔTm [4]: -0.26 °C | ΔTm [5]: -0.54 °C | ΔTm [6]: 0.12 °C | ΔTm [7]: -2.7 °C | ΔTm [8]: 0.08 °C

COC(=O)C[C@@H]1N=C(c2ccc(Cl)cc2)c2c(sc(C)c2C)-n2c(C)nnc21
ΔTm [1]: -0.09 °C | ΔTm [2]: 12.3 °C | ΔTm [3]: -0.41 °C | ΔTm [4]: 0.16 °C | ΔTm [5]: -0.01 °C | ΔTm [6]: -0.21 °C | ΔTm [7]: -1.3 °C | ΔTm [8]: -0.91 °C

Nc1cc2c3c(c1)C(c1ccccc1)=N[C@@H](NC(=O)c1cccnc1)C(=O)N3CC2
ΔTm [1]: 0.6 °C | ΔTm [2]: -0.29 °C | ΔTm [3]: 0.3 °C | ΔTm [4]: -0.17 °C | ΔTm [5]: -0.38 °C | ΔTm [6]: 0.37 °C | ΔTm [7]: -2.21 °C | ΔTm [8]: -0.79 °C

COc1ccc(C(CN(C)C)C2(O)CCCCC2)cc1 (stereo not given)
ΔTm [1]: 0.51 °C | ΔTm [2]: -2.55 °C | ΔTm [3]: -0.01 °C | ΔTm [4]: -0.1 °C | ΔTm [5]: -0.27 °C | ΔTm [6]: 0.12 °C | ΔTm [7]: -1.68 °C | ΔTm [8]: -0.25 °C

N#Cc1nc2c(nc1C#N)-c1ccccc1C2=NOCc1ccccc1
ΔTm [1]: 0.19 °C | ΔTm [2]: 1.2 °C | ΔTm [3]: 3.11 °C | ΔTm [4]: -0.93 °C | ΔTm [5]: 0.13 °C | ΔTm [6]: -0.23 °C | ΔTm [7]: -1.52 °C | ΔTm [8]: 1.99 °C
